Test results as given in PubChem BioAssay (NCATS).
Records with an inconclusive call do not appear. A number with no mark means an inactive call. Active and inactive are the calls of the source. Calls come from the whole dose curve; as a rule, active = well fitted inhibition curve with a large enough effect; inconclusive = small, poorly fitted or top-dose-only effect, or effect the other way; inactive = flat fitted curve, though single readings scatter.

The compounds below were run against ATP-dependent 6-phosphofructokinase (Trypanosoma brucei brucei) (UniProt O15648) (assay: qHTS Assay to Find Inhibitors of T. brucei phosphofructokinase: hit validation (AID 492961;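 for activity change, negative = inhibition: luminescence reports ADP formed as PFK phosphorylates fructose-6-phosphate with ATP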)). Conditions: T. brucei PFK, ADP-Glo luminescence; series mostly up to 51.4 µM; activity change, negative = inhibition: at the top concentration.
Summary of the method: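 Measures ADP output of PFK (1.25 nM) at 0.1 mM ATP, 0.5 mM F6P, pH 8.0 TEA buffer with 5 mM MgCl2. No-enzyme wells define full inhibition; uninhibited enzyme wells define zero.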
% is set by controls: 0 for no effect and ±100 for the full control effect; potency is the fitted concentration of half-maximal effect.

ATP-dependent 6-phosphofructokinase (Trypanosoma brucei brucei), sequence (O15648 whole entry, looked up): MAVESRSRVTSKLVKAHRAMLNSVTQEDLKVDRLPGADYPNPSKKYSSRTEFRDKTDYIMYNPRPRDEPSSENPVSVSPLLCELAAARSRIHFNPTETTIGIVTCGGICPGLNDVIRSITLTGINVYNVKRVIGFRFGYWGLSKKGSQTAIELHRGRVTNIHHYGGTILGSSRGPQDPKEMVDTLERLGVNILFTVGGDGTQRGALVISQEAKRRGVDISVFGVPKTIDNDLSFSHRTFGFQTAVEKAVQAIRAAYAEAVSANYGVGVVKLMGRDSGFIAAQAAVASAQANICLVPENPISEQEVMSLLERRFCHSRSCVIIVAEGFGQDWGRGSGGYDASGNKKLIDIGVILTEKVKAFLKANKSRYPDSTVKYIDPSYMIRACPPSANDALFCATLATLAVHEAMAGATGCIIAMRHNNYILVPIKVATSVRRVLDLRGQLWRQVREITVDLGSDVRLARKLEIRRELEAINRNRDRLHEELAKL

Structure (SMILES)	activity change, negative = inhibition	Potency
CC(C)(C)C(=O)NCCCC(=O)O	-9.41%	–
NCCNCCNCCNCCN	11.1%	–
O=c1cc[nH]c(=O)[nH]1	-6.28%	–
CC[C@@]1(c2ccccc2)NC(=O)N(C)C1=O	-2.65%	–
O=C(O)c1ccccc1O	10.2%	–
O=S(=O)(O)c1cc(I)c(O)c2ncccc12	–	31.6 µM (active)
Cn1cc[nH]c1=S	-5.51% [at 24.3 µM]	–
CC(=O)Nc1ccc(/C=N/NC(N)=S)cc1	–	inactive
CCOC(=O)[C@H](CCc1ccccc1)N[C@@H](C)C(=O)N1C(=O)N(C)C[C@H]1C(=O)O	-4.97%	–
CCN(CC)CCNC(C(=O)OCCC(C)C)c1ccccc1 (stereo not given)	-2.36%	–
O=C(O)c1ccccn1	0.96%	–
CCCCC(CC)COC(=O)c1ccccc1O (stereo not given)	-7.76%	–
CCCCc1ncc(/C=C(\Cc2cccs2)C(=O)O)n1Cc1ccc(C(=O)O)cc1	-3.84%	–
Cc1c(O)cccc1C(=O)N[C@@H](CSc1ccccc1)[C@H](O)CN1C[C@H]2CCCC[C@H]2C[C@H]1C(=O)NC(C)(C)C	0%	–
CN(C)CCN(Cc1ccccc1)c1ccccn1	10.1%	–
CC(=O)c1ccc2c(c1)N(CCCN(C)C)c1ccccc1S2	6.21% [at 24.3 µM]	–
CC(C)(C)NCC(O)COc1ccc(NC(=O)NC2CCCCC2)cc1 (stereo not given)	-6.77%	–
O=C1O[C@H]([C@@H](O)CO)C(O)=C1O	-9.67%	–

Structure (SMILES)	activity change, negative = inhibition	Potency
CCCCN(CCCC)CC(O)c1cc(Cl)cc2c1-c1ccc(Cl)cc1/C2=C/c1ccc(Cl)cc1 (stereo not given)	0%	–
[O-][n+]1cccc(CO)c1	5.97%	–
CC(C)(C)C(=O)C(Oc1ccc(Cl)cc1)n1ccnc1 (stereo not given)	0%	–
O=C(O)c1ccccc1-c1ccc(C(F)(F)F)cc1	9.22%	–
CCCCN1CCCC[C@H]1C(=O)Nc1c(C)cccc1C	5.96%	–
CCOC(CN1CCN(CC(C)C(=O)c2ccccc2)CC1)c1ccccc1 (stereo not given)	0%	–
Oc1cccc(O)c1	-1.98%	–
CC1(C)[C@@H]2CC[C@@]1(C)C(=O)C2	1.93%	–
O=C(O)CN1C(=O)c2cccc3cccc(c23)C1=O	-2.06%	–
Cc1cc(O)cc2c1O[C@](C)(CCC[C@H](C)CCC[C@H](C)CCCC(C)C)CC2	0%	–
CN1CCCCC1CCN1c2ccccc2Sc2ccc(S(C)=O)cc21 (stereo not given)	-7.01%	–
COc1ccc(S(=O)(=O)Nc2nnc(CC(C)C)s2)cc1	–	inactive
NS(=O)(=O)c1cc2c(cc1Cl)NC(CSCc1ccccc1)=NS2(=O)=O	-1.37% [at 24.3 µM]	–
O=C(O)[C@@H]1CSCN1	-19%	–
CCN(CC)CCSC(=O)C(c1ccccc1)c1ccccc1	–	inactive
CC1(C)CO[C@@H](CC(=O)O)CN1	0.092%	–
CCCCCCCCCCCCCCCCCCOCC(O)CO (stereo not given)	2.37%	–
